In all, about 16,000 compounds went through this assay and about 4,000 (25%) were called active. Another 26% or so got no clear call; they are omitted. Only a sample is shown. Values without a mark were called inactive. The call rests on the fitted dose curve; in most records, active means well fitted curve in the direction sought with a large enough effect; inconclusive means small, poorly fitted or top-dose-only effect, or effect the other way; inactive means no such curve, though single readings can be large or run the other way.
The compounds below were run against Cytochrome P450 2C9 (Homo sapiens) (UniProt P11712) (assay: Cytochrome panel assay with activity outcomes). Conditions: recombinant CYP, pro-luciferin dealkylation, luminescence, p450-cyp2c9; series mostly up to 57.1 µM; activity, negative = inhibition: at the top concentration.
On the % scale 0 is the no-effect control and ±100 the full control effect.

Cytochrome P450 2C9 (Homo sapiens), sequence (P11712 whole entry, looked up): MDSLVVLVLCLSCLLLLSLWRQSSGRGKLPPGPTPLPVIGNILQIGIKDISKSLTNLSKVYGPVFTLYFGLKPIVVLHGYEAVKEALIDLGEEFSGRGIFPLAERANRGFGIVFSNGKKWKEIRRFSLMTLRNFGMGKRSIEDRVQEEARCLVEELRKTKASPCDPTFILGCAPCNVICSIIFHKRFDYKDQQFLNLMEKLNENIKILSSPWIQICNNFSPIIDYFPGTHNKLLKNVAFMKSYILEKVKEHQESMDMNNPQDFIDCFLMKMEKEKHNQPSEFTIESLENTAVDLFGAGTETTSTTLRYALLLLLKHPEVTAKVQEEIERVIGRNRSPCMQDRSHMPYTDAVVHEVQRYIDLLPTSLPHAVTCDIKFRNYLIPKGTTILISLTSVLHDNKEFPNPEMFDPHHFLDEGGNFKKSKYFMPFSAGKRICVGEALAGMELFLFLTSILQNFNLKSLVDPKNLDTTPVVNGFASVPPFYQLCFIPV

SMILES	AC50	activity, negative = inhibition
Cc1cc(NC(=O)c2cc(C(C)C)on2)no1		-17.2%
Cc1ccc(S(=O)(=O)NC(CC(C)C)C(=O)Oc2ccc3c4c(c(=O)oc3c2)CCC4)cc1 (stereo unspecified)		-27.3%
Cc1cc(C)c2c(N)c3ccccc3nc2n1		-20.2%
CCNc1ncc2nc(C)c(=O)n(C3CC3)c2n1		-15%
CCOC(=O)N1CCN(C(=O)CCn2nc(-c3ccccc3)ccc2=O)CC1		-13.9%
Cc1cc(O)c(C(C)C)cc1C1(c2cc(C(C)C)c(O)cc2C)OC(=O)c2ccccc21	0.316 µM (active)	
Nc1nc(Br)c2c(F)cccc2c1-c1ccc(Cl)cc1	4.47 µM (active)	
Cc1cccc(NC(=O)CSc2nnnn2C)n1		-12.2%
Cc1ccc(S(=O)(=O)Nc2cc(=O)[nH]c3c2CCC3)cc1		8.32% [at 11.4 µM]
N#Cc1cccc(-c2cncnc2NCc2ccccc2)c1		-4.42% [at 2.29 µM]
Cn1c2c(c(=O)n(C)c1=O)C(C(F)(F)F)(C(F)(F)F)N=C(c1ccc(Cl)cc1)N2	2 µM (active)	
Cc1c(CC(C)(C)C(=O)O)n(Cc2ccc(Cl)cc2)c2ccc(F)cc12	inactive	
CCCC1(C(=O)OC)C=C2C(=C(C)C(=O)C2C)CN1 (stereo unspecified)		-6.7%
O=c1c(-c2ccc(F)c(F)c2)nc2cncnc2n1Cc1ccccc1Cl	5.01 µM (active)	
O=C1CN(C(=O)c2ccc(Br)o2)C(c2ccc(F)cc2)c2cc(Cl)ccc2N1 (stereo unspecified)	6.31 µM (active)	
C#CCOCCCC(=O)O		14.4% [at 11.4 µM]
Cc1nc2cnc(N3CCNCC3)nc2n(Cc2cccs2)c1=O		0.901%
Cc1ccccc1-c1nc(N2CCNCC2)c2ccccc2n1		0.671% [at 2.29 µM]
CCOc1ccc(-c2nnc3ccc(SCC(=O)NCc4ccco4)nn23)cc1	11.2 µM (active)	
CNS(=O)(=O)c1ccccc1C(=N)c1ccccc1		9.68% [at 11.4 µM]
CC1CCCC(C)N1C(=O)C1CC(c2ccc(F)cc2)=NO1 (stereo unspecified)	10 µM (active)	
CC(Oc1ccc(Cl)cc1)c1ccnn1S(=O)(=O)c1ccccc1 (stereo unspecified)	7.94 µM (active)	
c1ccc([C@H](CCN2CCCC2)c2ccccn2)cc1		10.4% [at 11.4 µM]
CNc1ncnc2c1ncn2[C@@H]1O[C@H](CO)[C@@H](O)[C@@H]1O		-2.78% [at 25.6 µM]

SMILES	AC50	activity, negative = inhibition
COc1ccc(CCC(C)Nc2cccc(F)c2)cc1 (stereo unspecified)	12.6 µM (active)	
COc1ccccc1CNc1ccnc(-c2ccccc2OC)n1		-5.44% [at 2.29 µM]
Cc1ccc(SC(C)C(=O)NCc2cccnc2)cc1 (stereo unspecified)	8.91 µM (active)	
O=C1c2cccnc2C(=O)N1Cc1ccc(F)cc1		17%
Cc1cccc(C)c1OC1(c2ccccc2)OC(=O)c2ccccc21 (stereo unspecified)	2.51 µM (active)	
CN(CC(=O)N1CCN(c2ccccc2)CC1)S(=O)(=O)c1cnc[nH]1	0.0708 µM (active)	
CO[C@@H]1COC(=O)C/C=C\[C@H](C)COC(=O)[C@H](Cc2ccccc2)NC(=O)C/C=C\[C@H]1C		-22.5% [at 11.4 µM]
O=C(O)COC(=O)Cc1ccccc1Nc1c(Cl)cccc1Cl	1.58 µM (active)	
COc1ccc(-n2c(=O)c(-c3cc(F)cc(F)c3)nc3cncnc32)cc1		4.19%
CCC(=O)Nc1c2c(nc3c1CCC3)CCCC2		-14.1%
CCC(C)NS(=O)(=O)c1ccc(OCC(=O)Nc2ccc3c(c2)OCCO3)cc1 (stereo unspecified)	3.98 µM (active)	
COc1ccc(CNc2ccnc(-c3ccc(C(=O)N(C)C)cc3)n2)c(OC)c1		-2.88% [at 2.29 µM]
O=C(Nc1cccc(NC(=O)c2ccc(-c3cccc(Br)c3)o2)c1)c1ccco1	5.01 µM (active)	
CN(C)CCNC(=O)C(C(=O)c1ccc(F)cc1)n1ccccc1=O (stereo unspecified)		-16.9%
Cc1cc(C)c2c(=O)[nH]c(SCC(=O)N(C)C)nc2n1		-5.89%
C=CCSc1nnc(-c2cc3c(-c4ccccc4)nn(C)c3s2)n1C	14.1 µM (active)	
Oc1cccc(-c2nc3c4c(ncn3n2)-c2ccccc2CC42CCCC2)c1	7.08 µM (active)	
COc1cccc(C2=NOC(C(=O)NCc3ccccc3)C2)c1 (stereo unspecified)		15.8%
COc1cccc(-c2nc(NCc3cnc(C)cn3)c3ccccc3n2)c1		0.563% [at 2.29 µM]
CCC(C)c1ccc(Nc2ncccc2C#N)cc1 (stereo unspecified)	17.8 µM (active)	
CCN(CC)S(=O)(=O)c1cc(C(=O)Nc2ccccc2C(=O)O)ccc1OC	2.24 µM (active)	
CCC(Sc1ncccc1C(=O)O)C(=O)N1CCOCC1 (stereo unspecified)		-12%
O=c1c(-c2cccs2)nc2cncnc2n1Cc1ccccc1	1.26 µM (active)	
COCC(=O)N1CCC[C@@]2(CCN(C(=O)Nc3cccc(F)c3)C2)C1		3.07%

SMILES	AC50	activity, negative = inhibition
Cc1cccc(CNc2nc(-c3ccoc3)nc3ccccc23)c1		-6.69% [at 2.29 µM]
COc1ccc(/C=C2\SC(=O)N(CCNC(=O)C3CC(=O)N(c4ccccc4)C3)C2=O)cc1 (stereo unspecified)	7.94 µM (active)	
O=C(CSCc1ccccc1)Nc1ccc(S(=O)(=O)N2CCOCC2)cc1	10 µM (active)	
COc1ccccc1NC(=O)Nc1nc(-c2cccnc2)nc2ccccc12		25.8%
CCNc1ncc2ncc(=O)n(Cc3ccc(F)cc3)c2n1	20 µM (active)	
O=C(c1ccccc1)c1ccc2nc(-c3ccc(NC(=O)c4ccccc4Br)cc3)[nH]c2c1	2 µM (active)	
c1ccc(CNc2nc(-c3ccoc3)nc3ccccc23)cc1		-16.4% [at 2.29 µM]
Cc1ccc(S(=O)(=O)N(C)CC(=O)O/N=C(\N)c2ccccn2)cc1		30%
CN(Cc1ccccc1)S(=O)(=O)c1ccc(OCC(=O)N2CCOCC2)cc1	14.1 µM (active)	
[O-][N+]1(CC[N+]2([O-])CCCCC2)CCCCC1		-6.33% [at 11.4 µM]
CN(C)/C(CN1CCN(C=O)CC1)=C1\N=C(c2ccccc2)OC1=O		0.0977%
O=C(NC(=S)N(CCCCO)C1CCCCC1)c1sc2ccccc2c1Cl	7.94 µM (active)	
CCNc1ncc2nc(-c3cccs3)c(=O)n(Cc3cccc(OC)c3)c2n1		-11%
Cc1ccccc1-c1cncnc1N(C)Cc1ccco1		-10.8% [at 2.29 µM]
Cc1nc2ccccc2c(=O)n1NC(=O)c1ccccc1Cl	7.94 µM (active)	
O=C(c1cc2sccc2n1Cc1ccccc1)N1CCN(c2nc3ccccc3s2)CC1	2.82 µM (active)	
c1ccc2c(NC3CCNCC3)nc(-c3ccoc3)nc2c1		-0.161% [at 2.29 µM]
COC(=O)[C@@]1(Cc2ccc(F)cc2)[C@@H]2[C@@H](CC(=O)[C@H]2CC(=O)C(=O)N(C)C)CN1C(=O)c1ccccc1	20 µM (active)	
CN(C)CCCc1cc(C(=O)Nc2ccc(-c3ccncc3)cc2)ccc1O		-28.2%
CCOC(=O)N/N=C1/C[C@@H](O)[C@@H](O)[C@@H]2[C@@H]3C(=O)N([C@@H](C)c4ccccc4)C(=O)[C@H]3CC[C@@H]12		20.5% [at 11.4 µM]
CN(C)CCNc1ccccn1		3.16% [at 11.4 µM]
Cc1cc(NC(=O)CN2C(=O)NC(C)(c3ccc(OC(F)F)cc3)C2=O)no1 (stereo unspecified)		-3.66%
Cc1cc(OCCn2cc(/C(N)=N/O)c3ccccc32)ccc1Cl	12.6 µM (active)	
O=[N+]([O-])c1ccc(Cl)c(-c2ccc(/C=N/c3c(-c4ccco4)nc4ccccn34)o2)c1		7.09%

SMILES	AC50	activity, negative = inhibition
CC1CN(C(=S)NC(=O)c2ccc([N+](=O)[O-])cc2)CC(C)O1 (stereo unspecified)		-28.7%
CC(=O)C1=C(NC(=O)c2ccc(F)cc2)CC2C1C2(C)C (stereo unspecified)	3.55 µM (active)	
O=[N+]([O-])c1cccc2c[nH]nc12		7.17%
N#Cc1nc(COc2ccccc2Cl)oc1NCc1ccco1	1.78 µM (active)	
O=C1c2ccccc2C2=Nc3ccccc3SC(c3ccccc3F)C12 (stereo unspecified)	0.0891 µM (active)	
CN(C)C(=O)c1cn(N(C)c2ncc(C(F)(F)F)cc2Cl)c(=O)c2ccccc12	2.82 µM (active)	
CC(C)CN1CCC2(CC1)CCN(C(=O)c1cccn1C)CC2		28.9%
COc1ccc(-c2nc3cnc(N4CCN(C)CC4)nc3n(CCC#N)c2=O)cc1	inactive	
O=C(c1ccc(Cl)c(Cl)c1)c1cc(-c2ccccn2)c(N2CCOCC2)s1	5.01 µM (active)	
CN(C)c1ncc2nc(-c3ccc(Cl)cc3)c(=O)n(C)c2n1		5.21%
COC(=O)[C@@]1(Cc2ccc(F)cc2)[C@H]2c3cc(C(=O)N4CCCC4)n(Cc4ccc(Cl)c(C(F)(F)F)c4)c3C[C@H]2CN1C(=O)c1ccccc1	12.6 µM (active)	
CC(C)CO/N=C1/C[C@@H](O)[C@@H](O)[C@@H]2[C@@H]3C(=O)N(Cc4ccc5c(c4)OCO5)C(=O)[C@H]3CC[C@@H]12		-17.6% [at 11.4 µM]
Cc1noc(C)c1-c1ccc2ncnc(N3CCOCC3)c2c1		7.24% [at 2.29 µM]
COC(=O)N1CCC2(CCCN(C(=O)Nc3ccc(OC)cc3)C2)CC1		-12%
Clc1cc2c(c(CSC3=NCN(CC4CC4)CN3)c1)OCOC2		9.58% [at 11.4 µM]
CCOC(=O)Cn1nnc2c(sc3nc4c(c(-c5ccc(Cl)cc5)c32)CCC4)c1=O	12.6 µM (active)	
COc1ccccc1NC(=O)N1CCC(c2nnc(SCC(N)=O)n2C)CC1		8.31%
CC1(C)C2([N+](=O)[O-])CN3CC1([N+](=O)[O-])CN(C2)C3c1ccccc1 (stereo unspecified)		-20.9%
Cc1cc(C(=O)C(=O)NC(C)C)c(C)n1-c1ccc([N+](=O)[O-])cc1		-6.96%
CO[C@@H]1/C=C\O[C@]2(C)Oc3c(C)c(O)c4c(O)c(cc(O)c4c3C2=O)NC(=O)/C(C)=C\C=C/[C@H](C)[C@@H](O)[C@H](C)[C@H](O)[C@H](C)[C@H](OC(C)=O)[C@@H]1C		-6.49% [at 11.4 µM]
CCOC(=O)c1c(C)oc2c1cc(O)c1ccccc12	1.12 µM (active)	
Cc1ccc(CS(=O)(=O)CCC(=O)NCCCN2CCCC2=O)cc1		-8.86%
CN(CC[C@@H](Oc1ccc(-c2ccccc2)cc1)c1ccc(F)cc1)CC(=O)O	2.51 µM (active)	
COCCn1c(=O)c(-c2cccs2)nc2cnc(N(C)C)nc21		-15.4%

Source: PubChem BioAssay AID1851 (National Center for Advancing Translational Sciences (NCATS), 2009)
